Counter-ions that a name gives are not always drawn.
Tests used:
Assay in all cases: Euclidean distance of Cell Painting phenotypic profile (signed KS, 77 features) to DMSO centroid (dimensionless distance); 5 or 10 uM (library dependent); higher = stronger phenotypic change vs DMSO (phenoactivity)
Settings in all cases: 48 h
786-O = system: 786-O
Method in brief: (§1)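 Library compounds were applied at 10 or 5 uM, depending on the library, with 0.1% DMSO final, for 48 h to five cancer lines and a healthy fibroblast line. After staining, cells were imaged confocally at 20X across 9 fields per well, and Harmony extracted 77 features, each scored as a signed Kolmogorov-Smirnov statistic against vehicle wells on the same plate. Phenoactivity is the Euclidean distance between each profile and the median vehicle profile, with profiles first plate-position corrected, correlation-weighted and averaged over replicates at the top dose.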

A549 = system: A549
Method in brief: as §1

DU145 = system: DU145
Method in brief: as §1

FB = system: FB
Method in brief: as §1

HEPG2 = system: HEPG2
Method in brief: as §1

OVCAR4 = system: OVCAR4
Method in brief: as §1

CCC[C@@H]1C[C@@H](C(=O)N[C@@H]([C@H]2O[C@H](SC)[C@H](O)[C@@H](O)[C@H]2O)[C@@H](C)O)N(C)C1 [Lincomycin HCl]
Euclidean distance (786-O): 1.49
Euclidean distance (A549): 0.984
Euclidean distance (DU145): 0.817
Euclidean distance (FB): 1.01
Euclidean distance (HEPG2): 0.457
Euclidean distance (OVCAR4): 1.31

Cc1cc(C)c(CNC(=O)c2cc(-c3ccc(CN4CCOCC4)cc3)cc3c2cnn3C2CCCC2)c(=O)[nH]1
Euclidean distance (786-O): 1.48
Euclidean distance (A549): 1.7
Euclidean distance (DU145): 0.808
Euclidean distance (FB): 1.97
Euclidean distance (HEPG2): 1.44
Euclidean distance (OVCAR4): 0.692

N=C(N)N [Guanidine HCl]
Euclidean distance (786-O): 0.653
Euclidean distance (A549): 0.962
Euclidean distance (DU145): 0.525
Euclidean distance (FB): 0.612
Euclidean distance (HEPG2): 0.512
Euclidean distance (OVCAR4): 0.648

NCCCS(=O)(=O)O [Homotaurine]
Euclidean distance (786-O): 1.14
Euclidean distance (A549): 1.27
Euclidean distance (DU145): 0.97
Euclidean distance (FB): 0.97
Euclidean distance (HEPG2): 0.248
Euclidean distance (OVCAR4): 1.36

C[C@H](NC(=O)Cc1cc(F)cc(F)c1)C(=O)N[C@@H]1C(=O)N(C)c2ccccc2-c2ccccc21
Euclidean distance (786-O): 0.725
Euclidean distance (A549): 1.36
Euclidean distance (DU145): 1.17
Euclidean distance (FB): 1.09
Euclidean distance (HEPG2): 0.895
Euclidean distance (OVCAR4): 0.686

CCC1(c2c[nH]cn2)Cc2ccccc2C1 [Atipamezole]
Euclidean distance (786-O): 0.467
Euclidean distance (A549): 0.642
Euclidean distance (DU145): 0.626
Euclidean distance (FB): 0.848
Euclidean distance (HEPG2): 0.484
Euclidean distance (OVCAR4): 0.675

CC1(C)C2CCC1(C)C(O)C2 (configuration not stated) [Borneol]
Euclidean distance (786-O): 1.17
Euclidean distance (A549): 0.812
Euclidean distance (DU145): 1.16
Euclidean distance (FB): 0.792
Euclidean distance (HEPG2): 0.614
Euclidean distance (OVCAR4): 1.08

COc1ccc(-c2cc(=O)c3c(O)cc(O)cc3o2)cc1O [Diosmetin]
Euclidean distance (786-O): 2.12
Euclidean distance (A549): 1.03
Euclidean distance (DU145): 0.892
Euclidean distance (FB): 1.37
Euclidean distance (HEPG2): 1.25
Euclidean distance (OVCAR4): 1.26

Cc1cc(C)nc(O)n1.O=C(Nc1ccc([N+](=O)[O-])cc1)Nc1ccc([N+](=O)[O-])cc1 [Nicarbazin]
Euclidean distance (786-O): 1.37
Euclidean distance (A549): 1.24
Euclidean distance (DU145): 0.953
Euclidean distance (FB): 1.62
Euclidean distance (HEPG2): 0.833
Euclidean distance (OVCAR4): 1.15

Cc1ccc(C(=O)N(CCCN)[C@@H](c2oc3cc(Cl)ccc3c(=O)c2Cc2ccccc2)C(C)C)cc1
Euclidean distance (786-O): 3.9
Euclidean distance (A549): 3.16
Euclidean distance (DU145): 3.86
Euclidean distance (FB): 2.4
Euclidean distance (HEPG2): 2.19
Euclidean distance (OVCAR4): 3.2

Cc1ccccc1N1C(=O)c2cc(S(N)(=O)=O)c(Cl)cc2NC1C (configuration not stated) [Metolazone]
Euclidean distance (786-O): 1.06
Euclidean distance (A549): 0.914
Euclidean distance (DU145): 1.26
Euclidean distance (FB): 0.909
Euclidean distance (HEPG2): 0.715
Euclidean distance (OVCAR4): 1.05

O=C(c1ccc(Nc2nccc(-c3cc4ccccc4s3)n2)cc1)N1CCC(N2CCCC2)CC1 [IKK-16 (IKK Inhibitor VII)]
Euclidean distance (786-O): 3.91
Euclidean distance (A549): 4.2
Euclidean distance (DU145): 3.04
Euclidean distance (FB): 4.35
Euclidean distance (HEPG2): 4.29
Euclidean distance (OVCAR4): 4.4

O=C(Nc1ccccc1)N1CCN(c2nc(-c3ccccc3)ns2)CC1
Euclidean distance (786-O): 0.718
Euclidean distance (A549): 0.932
Euclidean distance (DU145): 0.9
Euclidean distance (FB): 1.03
Euclidean distance (HEPG2): 1.34
Euclidean distance (OVCAR4): 1.08

O=C(O)c1ccc(N2C(=O)/C(=C\c3ccc(-c4ccc([N+](=O)[O-])cc4)o3)C=C2c2ccccc2)cc1
Euclidean distance (786-O): 0.841
Euclidean distance (A549): 1.23
Euclidean distance (DU145): 0.74
Euclidean distance (FB): 0.72
Euclidean distance (HEPG2): 1.83
Euclidean distance (OVCAR4): 0.995

O=c1c(-c2ccc(O)cc2)coc2cc(O)ccc12 [Daidzein]
Euclidean distance (786-O): 0.746
Euclidean distance (A549): 0.736
Euclidean distance (DU145): 0.716
Euclidean distance (FB): 0.782
Euclidean distance (HEPG2): 0.606
Euclidean distance (OVCAR4): 1.13

Cc1cc(-c2ccc(/N=N/c3ccc4c(S(=O)(=O)O)cc(S(=O)(=O)O)c(N)c4c3O)c(C)c2)ccc1/N=N/c1ccc2c(S(=O)(=O)O)cc(S(=O)(=O)O)c(N)c2c1O [Evans Blue]
Euclidean distance (786-O): 0.929
Euclidean distance (A549): 0.808
Euclidean distance (DU145): 0.955
Euclidean distance (FB): 1.65
Euclidean distance (HEPG2): 0.481
Euclidean distance (OVCAR4): 1.37

COc1cc(C[C@H]2C(=O)OC[C@@H]2Cc2ccc(OC)c(OC)c2)ccc1O [(-)-Arctigenin]
Euclidean distance (786-O): 1.04
Euclidean distance (A549): 1.48
Euclidean distance (DU145): 1.36
Euclidean distance (FB): 0.929
Euclidean distance (HEPG2): 2.46
Euclidean distance (OVCAR4): 1.29

CS(=O)(=O)OCCCCOS(C)(=O)=O [Busulfan]
Euclidean distance (786-O): 1.22
Euclidean distance (A549): 0.648
Euclidean distance (DU145): 0.667
Euclidean distance (FB): 0.953
Euclidean distance (HEPG2): 0.977
Euclidean distance (OVCAR4): 1.95

O=C(COc1cccc2c(=O)[nH]ccc12)c1ccccc1
Euclidean distance (786-O): 1.49
Euclidean distance (A549): 1.09
Euclidean distance (DU145): 0.747
Euclidean distance (FB): 0.832
Euclidean distance (HEPG2): 0.68
Euclidean distance (OVCAR4): 0.6

CC(C)(C)[N+]([O-])=Cc1ccc(S(=O)(=O)O)cc1S(=O)(=O)O
Euclidean distance (786-O): 1.04
Euclidean distance (A549): 1.8
Euclidean distance (DU145): 0.995
Euclidean distance (FB): 1.52
Euclidean distance (HEPG2): 1.43
Euclidean distance (OVCAR4): 1.57

CCOC(=O)[C@H](CCc1ccccc1)N[C@@H](C)C(=O)N1C(=O)N(C)C[C@H]1C(=O)O [Imidapril HCl]
Euclidean distance (786-O): 0.604
Euclidean distance (A549): 0.657
Euclidean distance (DU145): 0.965
Euclidean distance (FB): 1.1
Euclidean distance (HEPG2): 1.55
Euclidean distance (OVCAR4): 1.05

CCC(=O)O[C@]1(C(=O)CCl)[C@@H](C)C[C@H]2[C@@H]3CCC4=CC(=O)C=C[C@]4(C)[C@@]3(F)[C@@H](O)C[C@@]21C [Clobetasol propionate]
Euclidean distance (786-O): 1.31
Euclidean distance (A549): 2.17
Euclidean distance (DU145): 2.55
Euclidean distance (FB): 2.08
Euclidean distance (HEPG2): 0.79
Euclidean distance (OVCAR4): 1.96

From the supplement of paper PMC10127200
